Screens as filed in PubChem BioAssay.
HTT cytoprotect – cytoprotection in Huntington HTT-Q103 PC12 cell model; PC12 HTT-Q103 induced, cytoprotection, ATP luminescence, 40 h; Potency, µM (titrated, usually from 56.4 µM), for inactives: cytoprotection (ATP increase), hits mostly activators; 0.14% of 230,000 active; note: % of control where 0% means no effect; nearly all actives have a fitted effect of over 45% in size
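Compounds added alongside 100 nM tebufenozide, which induces toxic Q103 huntingtin exon 1-GFP in stable PC12 cells; surviving cells quantified by luminescent ATP measurement. Medium: phenol red-free DMEM, 5% equine and 5% calf serum.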
LMNA splice mod – modulators of lamin A splicing; 0.01% of 200,000 active; Potency, µM (doses to about 46.1 µM), for inactives: at the highest dose ratio change, negative = inhibition, actives largely listed as inhibitors; HeLa LMNA splicing GFP/RFP minigene ratio, 48 h; active = well fitted inhibition curve with a large enough effect in the signal ratio, with a control signal flat, not every such curve was filed as active; inconclusive = small, poorly fitted or top-dose-only effect, or effect the other way, or a change in a side signal; the % refers to the signal ratio; note: % is set by controls: 0 for no effect and ±100 for the full control effect
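S3 HeLa stable clones carrying a lamin A-EGFP splicing minigene plus DsRed2 were seeded at 600 cells/well in Opti-MEM with 2% FBS, pin-dosed and incubated 48 h at 37°C. Acumen cytometry (488 nm) gave the GFP/RFP total-intensity ratio.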
HttQ103 aggreg – reduces HttQ103-GFP aggregates in PC12 cells | PC12 HttQ103-GFP aggregates, Acumen cytometry, 40 h | Potency, µM (top dose mostly 46.1 µM), without a hit: top-dose activity change, negative = inhibition, actives largely listed as inhibitors | 1.1% of 220,000 active | AID 1688; note: % is set by controls: 0 for no effect and ±100 for the full control effect; nearly all actives have a fitted effect of over 60% in size
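PC12 cells with ecdysone-inducible HTT exon1 Q103-GFP, induced by 100 nM tebufenozide, given compounds in a concentration series. GFP aggregates (1–25 um, 6 SD above background) counted in lysates by laser-scanning cytometry, 488 nm excitation.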
HPGD inh – blocks human HPGD enzyme activity; 4.3% of 150,000 active; P15428; AID 894; purified HPGD, NADH fluorescence kinetic, PGE2 substrate; Potency, µM, for the others: top-dose activity change, negative = inhibition, usual class: inhibitors; active = well fitted inhibition curve with a large enough effect, not every such curve was filed as active; inconclusive = small, poorly fitted or top-dose-only effect, or another doubt; inactive = no such curve, though single readings can be large or run the other way; note: % is set by controls: 0 for no effect and ±100 for the full control effect
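NADH formation kinetics: reaction with 30 uM PGE2 and 1 mM NAD+ (final), 20 nM enzyme, Tris-HCl pH 8 with Tween 20, after 15 min compound preincubation at room temperature. Fluorescence change, last versus first of five reads.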
ALDH1A1 block – inhibitors of human aldehyde dehydrogenase 1A1 | P00352 | Purified ALDH1A1, NADH fluorescence, propionaldehyde substrate | Potency, µM (doses to about 75.3 µM), inactives show at the highest dose activity, negative = inhibition, hits mostly inhibitors | 7.3% of 220,000 active | AID 1030; active = well fitted inhibition curve with a large enough effect, not every such curve was filed as active; inconclusive = small, poorly fitted or top-dose-only effect, or another doubt; inactive = no such curve, though single readings can be large or run the other way;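 note: plate controls were no enzyme wells and a reference inhibitor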
Target sequence (P00352 whole entry, looked up): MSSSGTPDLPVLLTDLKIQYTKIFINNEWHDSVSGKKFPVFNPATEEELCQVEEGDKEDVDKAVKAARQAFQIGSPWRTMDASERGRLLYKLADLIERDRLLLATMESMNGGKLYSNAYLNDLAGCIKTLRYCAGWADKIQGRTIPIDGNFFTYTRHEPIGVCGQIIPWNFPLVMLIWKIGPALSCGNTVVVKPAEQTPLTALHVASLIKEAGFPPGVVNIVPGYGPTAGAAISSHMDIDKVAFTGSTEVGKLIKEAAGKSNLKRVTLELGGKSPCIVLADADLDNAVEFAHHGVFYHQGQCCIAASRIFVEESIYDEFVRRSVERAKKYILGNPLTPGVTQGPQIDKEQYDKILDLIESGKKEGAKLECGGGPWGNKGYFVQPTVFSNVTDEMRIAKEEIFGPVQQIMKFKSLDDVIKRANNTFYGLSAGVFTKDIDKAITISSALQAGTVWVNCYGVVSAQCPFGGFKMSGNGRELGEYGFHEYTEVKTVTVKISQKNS
The depositor's hits bear a star; ? = inconclusive; . = no result given; [ ] = dose if it differs, or a comment. This is a sample that favours compounds with a hit; in the whole collection about 8.8% have one here. Unless noted, calls come from the whole dose curve; as a rule, active = well fitted curve in the direction sought with a large enough effect; inconclusive = small, poorly fitted or top-dose-only effect, or another doubt; inactive = no such curve, though single readings can be large; an effect the other way counts as inactive or inconclusive. Potency is the fitted concentration of half-maximal effect.

SMILES	HTT cytoprotect	LMNA splice mod	HttQ103 aggreg	HPGD inh	ALDH1A1 block
CCn1c(C)c(C(C)=O)c(N2CCN(C(c3ccccc3)c3ccccc3)CC2)nc1=S	-17.0%	.	20.2%	.	14.1µM*
CC(C)c1onc(C(=O)N2CCCCC2C)c1[N+](=O)[O-] (stereo not given)	11.8%[10 µM]	-4.3%	-4.1%	?	-13.7%
S=C(Nc1ccc2nsnc2c1)N1CCCC1	-4.3%[10 µM]	-21.1%[46 µM]	-17.6%[9.22 µM]	.	25.1µM*
Cc1onc(-c2c(Cl)cccc2Cl)c1C(=O)c1c[nH]c(C(=O)NCC2CCCO2)c1 (stereo not given)	8.2%[10 µM]	?	2.5%	.	?
COc1ccc2[nH]c(=O)c(CN(Cc3ccco3)Cc3nnnn3Cc3ccccc3)cc2c1	1.4%	15.3%	?	?	?
COc1cccc2cc(C(=O)N3C(C)CCCC3C)c(=O)oc12 (stereo not given)	-8.8%[10 µM]	-7.8%	?	28.2µM*	-8.1%
CC(=O)c1sc(-c2ccc(Cl)cc2)nc1C	-9.8%	-3.8%[46 µM]	4.1%	.	3.0%
O=C(Cn1nnc(-c2ccccc2F)n1)Nc1ccc2c(c1)OCO2	-2.7%	-1.6%	-13.7%	-12.9%	11.0%
O=S(c1cc(Cl)cc(Cl)c1O)c1cc(Cl)cc(Cl)c1O	-67.5%	.	-16.2%	.	.
CCSc1nnc(NC(=O)C(NC(=O)c2ccc(Cl)cc2)C(C)C)s1 (stereo not given)	.	?	31.6µM*	-4.0%	4.3%
COc1ccc(C(=O)CSc2nnc(-c3ccc(S(=O)(=O)N4CCOCC4)cc3)o2)cc1	-4.8%[10 µM]	2.0%	-19.2%	-11.5%	0.501µM*
O=C(Nc1ccccc1)N1CCCN(Cc2ccccc2F)C1	1.7%	4.0%[0.0737 µM]	-3.2%	25.1µM*	2.3%
O=C(C1=NN[C@@H]2C(=O)N(c3cccc(F)c3)C(=O)[C@H]12)c1cnccn1	-19.6%[10 µM]	.	6.3%[9.22 µM]	.	6.31µM*
CC1(C)Cc2c(sc3[nH]c(=S)n(Cc4ccco4)c(=O)c23)CO1	-35.1%	?	?	22.4µM*	5.01µM*
Cc1cccc(CSCc2nnc(N)s2)c1	1.4%[10 µM]	-13.7%	-10.5%	28.2µM*	?
Cc1ccc(-n2c(C)cc(C3=NNC(=NC4CC4)SC3)c2C)cc1C	14.0%[10 µM]	?	?	?	18.9µM*
COc1ccccc1N1C(=O)CC(Sc2nccc(C)n2)C1=O (stereo not given)	-33.1%	-3.8%	12.8%	-10.8%	0.4%
COc1cccc(CN=CC2=C(O)CC(C)(C)CC2=O)c1OC	-0.8%	-15.0%	-6.4%	?	?
Cc1c(-n2c(SCC(=O)N(C)C3CCS(=O)(=O)C3)nc3ccccc3c2=O)c(=O)n(-c2ccccc2)n1C (stereo not given)	-29.5%	?	-13.3%	.	25.1µM*
O=C(CSc1cn(Cc2ccccc2)c2ccccc12)NCc1ccc(F)cc1	.	15.1%	-4.4%	-7.5%	7.94µM*
COc1ccc(/C=N/NC(=O)c2ccc(Br)cc2)c(OC)c1	-27.0%	.	-11.9%	.	-1.2%
COc1cccc(-n2nnc3c(=O)n(CC(=O)N4CCCCC4)cnc32)c1	-25.3%	2.9%	4.1%	?	-2.6%
COc1ccc(-c2nc3ccc(C(=O)NCc4ccccc4)cc3nc2-c2ccc(OC)cc2)cc1	.	-5.5%[46 µM]	.	.	.
Cc1cc(C)n(CC(C)NCc2cn[nH]c2-c2ccc(C)c(C)c2)n1 (stereo not given)	.	-2.4%[46 µM]	.	.	4.8%
Cc1c(C(=O)Nc2ccccc2)oc2c1C(=O)CC(C)(C)C2	5.8%	-4.1%	10µM*	-21.9%	?
SMILES	HTT cytoprotect	LMNA splice mod	HttQ103 aggreg	HPGD inh	ALDH1A1 block
Cc1ccc(NC(=O)C2(c3cccs3)CCOCC2)cc1Cl	.	0.4%[46 µM]	.	.	.
O=C(NC1CC(=O)N(c2cccc(F)c2)C1)C1CC1 (stereo not given)	.	-6.4%[46 µM]	.	.	.
O=C(COc1ccc(Cl)cc1Cl)NC(=S)N1CCCc2ccccc21	12.9%	?	?	22.4µM*	7.51µM*
CCCCCCC(=O)N(O)C1CC(=O)N(Cc2ccccc2)C1=O (stereo not given)	3.3%[10 µM]	?	?	17.8µM*	3.55µM*
N#C/C(=C\c1cccs1)C(=O)c1ccccc1Cl	3.6%[10 µM]	.	-1.2%[9.22 µM]	.	22.4µM*
O=c1c(-c2ccc(Cl)cc2)nc2cnc(N3CCOCC3)nc2n1CCc1ccccc1	-9.9%	8.2%	.	.	?
